PubChem BioAssay AID1159580 (chemical genetic matrix, 2015)
Several values for one entry are separate records, joined by “and”; a condition that tells them apart may be missing. Identical values can stand only once. Out of some 5,500 compounds screened, about 2,000 (36%) were called active. About 18% were inconclusive and are not listed. No stated cut-off is given here; in the data, active means normalized growth mostly below about 0.91 (no sharp cut-off); inconclusive means no clear call, values can overlap the other calls; inactive means mostly above about 0.92. This is one part of the list.

Experiment: chemical genetic growth profiling, strain panel (AID 1159580);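 further: tested at 20 µM; growth read once vehicle control cultures reached saturation at 30 °C; 1 = growth at the plate median or of vehicle wells; lower values mean less growth of the strain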
Conditions: S. cerevisiae deletion strains, growth OD

Measured: normalized growth

Cc1cc(=O)[nH]c(=S)[nH]1
inactive: locus YAL013W, strain DEP1, active compounds read low 1.01 | locus YAL021C, strain ccr4, active compounds read low 0.956 | locus YAL026C, strain drs2, active compounds read low 0.974 | locus YAL030W, strain snc1, active compounds read low 0.98 | locus YBL061C, strain skt5, active compounds read low 0.987 | locus YBR009C, strain hhf1, active compounds read low 0.954 | locus YBR021W, strain FUR4, active compounds read low 0.986 | locus YBR023C, strain chs3, active compounds read low 0.977 | locus YBR171W, strain sec66, active compounds read low 0.987 | locus YBR229C, strain ROT2, active compounds read low 1.01 | locus YBR231C, strain swc5, active compounds read low 0.989 | locus YBR279W, strain paf1, active compounds read low 0.973 | locus YCL011C, strain gbp2, active compounds read low 0.964 | locus YCL016C, strain dcc1, active compounds read low 0.96 | locus YCL029C, strain bik1, active compounds read low 1.02 | locus YCL061C, strain MRC1, active compounds read low 0.926 | locus YCL069W, strain vba3, active compounds read low 0.97 | locus YCR088W, strain abp1, active compounds read low 0.978 | locus YDL005C, strain med2, active compounds read low 0.97 | locus YDL035C, strain GPR1, active compounds read low 0.993 | locus YDL040C, strain nat1, active compounds read low 0.977 | locus YDL074C, strain BRE1, active compounds read low 1.03 | locus YDL101C, strain DUN1, active compounds read low 1.03 | locus YDL134C, strain PPH21, active compounds read low 1 | locus YDL185W, strain tfp1, active compounds read low 1.02 | locus YDL192W, strain arf1, active compounds read low 1 | locus YDR001C, strain nth1, active compounds read low 0.972 | locus YDR069C, strain doa4, active compounds read low 0.982 | locus YDR101C, strain arx1, active compounds read low 0.998 | locus YDR137W, strain rgp1, active compounds read low 0.958 | locus YDR150W, strain NUM1, active compounds read low 1.01 | locus YDR159W, strain sac3, active compounds read low 0.937 | locus YDR162C, strain NBP2, active compounds read low 1.01 | locus YDR195W, strain ref2 0.948 | locus YDR297W, strain sur2, active compounds read low 0.963 | locus YDR318W, strain mcm21, active compounds read low 1.03 | locus YDR334W, strain swr1, active compounds read low 0.973 | locus YDR335W, strain msn5, active compounds read low 0.968 | locus YDR388W, active compounds read low 1.01 | locus YDR392W, strain spt3, active compounds read low 0.929 | locus YDR502C, strain sam2, active compounds read low 0.999 | locus YEL003W, strain gim4, active compounds read low 0.965 | locus YEL037C, strain rad23, active compounds read low 0.98 | locus YEL061C, strain CIN8 (second series), active compounds read low 0.973 | locus YEL061C, strain CIN8, active compounds read low 1 | locus YER015W, strain faa2, active compounds read low 0.989 | locus YER016W, strain bim1, active compounds read low 0.938 | locus YER110C, active compounds read low 1.01 | locus YER111C, strain swi4, active compounds read low 0.976 | locus YER155C, strain BEM2 (second series), active compounds read low 1.01 | locus YER155C, strain BEM2, active compounds read low 1.01 | locus YER167W, strain BCK2, active compounds read low 0.996 | locus YFR010W, strain ubp6, active compounds read low 0.97 | locus YGL078C, strain dbp3, active compounds read low 0.991 | locus YGL086W, strain mad1, active compounds read low 1 | locus YGL167C, strain pmr1, active compounds read low 0.968 | locus YGL173C, strain kem1, active compounds read low 0.968 | locus YGL227W, strain vid30, active compounds read low 0.986 | locus YGL240W, strain doc1, active compounds read low 0.988 | locus YGL248W, strain PDE1, active compounds read low 1.01 | locus YGL253W, strain hxk2, active compounds read low 0.949 | locus YGR078C, strain PAC10, active compounds read low 1.02 | locus YGR135W, strain pre9, active compounds read low 1 | locus YGR229C, strain SMI1, active compounds read low 1.01 | locus YGR252W, strain gcn5, active compounds read low 0.978 | locus YHR013C, strain ard1, active compounds read low 0.914 | locus YHR027C, strain rpn1, active compounds read low 0.965 | locus YHR030C, strain SLT2, active compounds read low 1.01 and 1.08 | locus YHR079C, strain IRE1 (second series), active compounds read low 1.01 | locus YHR079C, strain IRE1, active compounds read low 1.05 | locus YHR094C, strain hxt1, active compounds read low 1.01 | locus YHR129C, strain ARP1, active compounds read low 1.02 | locus YHR142W, strain chs7, active compounds read low 0.952 | locus YHR200W, strain rpn10, active compounds read low 1 | locus YIL066C, strain RNR3, active compounds read low 1.01 | locus YIL073C, strain SPO22, active compounds read low 1.04 | locus YIL125W, strain kgd1, active compounds read low 1 | locus YIR030C, strain dcg1, active compounds read low 1 | locus YJL092W, strain hpr5, active compounds read low 0.987 | locus YJL095W, strain BCK1 (second series), active compounds read low 0.978 | locus YJL095W, strain BCK1, active compounds read low 1.04 | locus YJL115W, strain asf1, active compounds read low 0.97 | locus YJL129C, strain trk1, active compounds read low 0.971 | locus YJL134W, strain LCB3, active compounds read low 1.01 | locus YJL154C, strain vps35, active compounds read low 0.972 | locus YJL164C, strain tpk1, active compounds read low 0.947 | locus YJL166W, strain qcr8, active compounds read low 0.976 | locus YJL168C, strain set2, active compounds read low 1.01 | locus YJL187C, strain SWE1 (second series), active compounds read low 1.03 | locus YJL187C, strain SWE1, active compounds read low 0.976 | locus YJR043C, strain POL32, active compounds read low 1.02 | locus YJR066W, strain TOR1, active compounds read low 0.996
